Assay outcomes from PubChem BioAssay.
Only some compounds are listed: those with a hit (about 2.2% of all), similar ones and a draw of the others.
NTR1 agonist: activates human neurotensin receptor 1 | P30989 | NTR1-U2OS beta-arrestin-GFP spot imaging, agonist mode | activation, % at 20 µM | 330,000 tested, 0.17% active;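 active = activation at or above 40% of the spot to cytoplasm intensity ratio, with at least 20 cells analyzed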
CHO-K1 Ca PAM: nonselective activator or artifact in parental CHO-K1 calcium assay. ATP EC20, Fluo-8 calcium fluorescence; 0% at ATP EC20, 100% at ATP max. activation, % at 3 µM. 360,000 tested, 0.02% active;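 active = activation above the run cutoff, the mean activation of all test compounds plus 3 SD, cut at about 40% in these data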;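 also: peak over basal fluorescence ratio in a 140 s read after ATP addition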
M1 ag parental: M1 agonist counterscreen hit in parental CHO-K1 cells; Fluo-8 calcium fluorescence; scaled to maximal ATP response, vehicle zero; activation, % at 3 µM; 360,000 tested, 0.48% active; in the data active = activation above about 15%;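 also: untransfected CHO-K1 host cells lacking M1 receptor as counterscreen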
CHO-K1 Ca antag: nonselective inhibitor or artifact in parental CHO-K1 cells; 360,000 tested, 0.6% active; ATP-induced calcium, Fluo-8 fluorescence; inhibition, % at 3 µM;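 active = inhibition above a per-plate cutoff, the plate's mean sample inhibition plus 3 SD, cut at about 24% in these data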
ANO1 activ: activators or potentiators of mouse TMEM16A chloride channel; HEK293 TMEM16A/YFP-H148Q/I152L, iodide quench fluorescence; hits give low values; B-score at 10 µM; 340,000 tested, 0.3% active; AID 623877;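 active = fluorescence-ratio B-score plate-corrected deviation score at least 3 library SD below zero, with starting fluorescence score within 5 deviations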;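 also: channel opened by trigger with iodide after compound preincubation; score built on the fluorescence ratio of max minus min over baseline; more negative score means more quench and so TMEM16A activation or potentiation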
TMEM16A inh: blocks the mouse calcium-activated chloride channel TMEM16A; Q8BHY3; HEK293 TMEM16A/YFP iodide influx fluorescence, ionomycin; normalized B-score (activity score, 25-100; higher = stronger inhibition) at 10 µM; 310,000 tested, 1.2% active;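 active = ratio plate-corrected score three or more library SD toward inhibition, starting fluorescence score within five deviations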;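 also: score derived from kinetic fluorescence span divided by baseline fluorescence per well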
TMEM16A reconf: reconfirmed blocker of mouse TMEM16A calcium-activated chloride channel | shares compounds with TMEM16A inh | HEK293 TMEM16A/YFP-H148Q, iodide quench fluorescence; ionomycin added to raise cell calcium | inhibition, % at 10 µM | 2,300 tested, 39% active;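 active = mean duplicate percent inhibition, scaled so buffer wells are 0 and the reference blocker 100, over three buffer SD above buffer mean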
TMEM16A Ca cntr: counter-screen for TMEM16A inhibitors: effect on calcium mobilization. shares compounds with TMEM16A inh. TMEM16A/YFP HEK293, Fluo4 calcium mobilization. calcium response (% of ionomycin), % at 10 µM. 2,300 tested, 2% active. AID 652231;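 active = duplicate-averaged calcium signal over 20% of the ionomycin maximum, relative to buffer baseline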;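 also: each well's signal is peak minus trough fluorescence divided by its pre-addition baseline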
YFP-HEK293 quench: acts in parental YFP-HEK293 cells lacking TMEM16A, counter-screen; shares compounds with TMEM16A inh; iodide YFP quench, ionomycin; YFP ratio F(max-min)/F0 at 10 µM; 2,300 tested, under 10 active;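 active = yellow fluorescent protein signal ratio exceeding the buffer control mean by over 5 SD of those controls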;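 also: ratio is mean of duplicate wells from kinetic YFP trace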
ClC-1 rat inh: selectivity of TMEM16A inhibitors: inhibition of rat ClC-1 chloride channel | shares compounds with TMEM16A inh | CHO ClC-1-YFP, iodide influx fluorescence quench; iodide control reads 0, buffer control 100 | ratio percent, % at 10 µM | 2,300 tested, under 10 active;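 active = duplicate-mean ratio percent above the mean of iodide-only control wells, which defines zero, plus 5 of their SD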;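 also: higher percent means stronger block of ClC-1 iodide influx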
Target sequence (P35524 whole entry, looked up): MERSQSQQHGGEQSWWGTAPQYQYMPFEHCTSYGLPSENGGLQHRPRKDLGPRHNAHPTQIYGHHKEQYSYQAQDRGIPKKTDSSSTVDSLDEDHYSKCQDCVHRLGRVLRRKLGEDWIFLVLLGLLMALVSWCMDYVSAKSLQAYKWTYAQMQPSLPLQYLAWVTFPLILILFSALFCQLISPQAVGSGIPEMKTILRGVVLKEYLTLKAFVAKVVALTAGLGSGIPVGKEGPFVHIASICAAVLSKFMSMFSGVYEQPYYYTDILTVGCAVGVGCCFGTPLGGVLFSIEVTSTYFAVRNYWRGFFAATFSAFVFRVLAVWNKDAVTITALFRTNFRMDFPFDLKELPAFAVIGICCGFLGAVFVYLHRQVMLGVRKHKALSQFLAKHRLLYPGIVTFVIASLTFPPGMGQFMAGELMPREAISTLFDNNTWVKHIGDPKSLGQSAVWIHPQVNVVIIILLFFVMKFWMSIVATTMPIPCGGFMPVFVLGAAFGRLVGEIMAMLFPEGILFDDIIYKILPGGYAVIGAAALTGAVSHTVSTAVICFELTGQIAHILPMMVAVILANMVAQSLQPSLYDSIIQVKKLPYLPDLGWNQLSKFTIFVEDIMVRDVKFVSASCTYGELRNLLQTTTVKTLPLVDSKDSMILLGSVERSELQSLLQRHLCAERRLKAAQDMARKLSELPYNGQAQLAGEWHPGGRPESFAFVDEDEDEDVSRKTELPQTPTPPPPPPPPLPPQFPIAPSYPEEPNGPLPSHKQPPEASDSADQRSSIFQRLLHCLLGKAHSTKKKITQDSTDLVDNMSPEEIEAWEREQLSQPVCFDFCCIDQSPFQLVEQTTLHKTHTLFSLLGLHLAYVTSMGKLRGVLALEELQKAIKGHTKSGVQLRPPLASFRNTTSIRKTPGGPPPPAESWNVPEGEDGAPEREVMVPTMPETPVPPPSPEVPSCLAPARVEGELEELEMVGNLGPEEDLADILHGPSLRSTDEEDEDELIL
Of the large screens only hits and unclear results are named; the others gave an inactive call (follow-up assays come after a bar, where shown).

CC(=O)Oc1ccc2c(c1)c(C(C)=O)c(C)n2C	none
COC(=O)C1(Cc2cc(-c3cccc(Br)c3)no2)CCN(C(=O)OC(C)(C)C)CC1	none
CCCOC(=O)c1ccc(NS(=O)(=O)c2cccs2)cc1	TMEM16A inh 25 | TMEM16A reconf inactive | TMEM16A Ca cntr inactive | YFP-HEK293 quench inactive | ClC-1 rat inh inactive
COc1cccc(-c2cc3nc(NCc4ccccc4F)n(C)c(=O)c3s2)c1	none (no result: NTR1 agonist, ANO1 activ, TMEM16A inh)
Cc1cccc(OCCCSc2nc3ccc(C)cc3[nH]2)c1	TMEM16A inh 100 | TMEM16A reconf 33.0% | TMEM16A Ca cntr inactive | YFP-HEK293 quench inactive | ClC-1 rat inh inactive
COc1ccc(C(CCNCc2ccc(OC(C)C)cc2)C(C)C)cc1 (stereo not given)	none
CCCCN1C(=O)C(CC(=O)NCCN2CCOCC2)CC(C(=O)N(C(C)C)C(C)C)=C1C (stereo not given)	none (no result: NTR1 agonist, ANO1 activ, TMEM16A inh)
O=C(CCCc1ccccn1)c1ccc(-c2ccccc2)cc1	none (no result: NTR1 agonist, TMEM16A inh)
Cc1nn(CC(=O)N(CC(C)C)C2CCS(=O)(=O)C2)c(C)c1[N+](=O)[O-] (stereo not given)	none (no result: TMEM16A inh)
Cc1ccc(-c2nn(-c3ccccc3)cc2CO)cc1	none
Cc1ccc(NCC(=O)Nc2cccc(F)c2)cc1S(=O)(=O)N1CCCCCC1	TMEM16A inh 100 | TMEM16A reconf 34.0% | TMEM16A Ca cntr inactive | YFP-HEK293 quench inactive | ClC-1 rat inh inactive
Cc1ccc(C(=O)Nc2cccnc2)cc1S(=O)(=O)N1CCCCCC1	none
N#CC1(Cc2ccccc2Cl)c2ccccc2C=CN1C(=O)c1ccccc1 (stereo not given)	TMEM16A inh 25 | TMEM16A reconf inactive | TMEM16A Ca cntr inactive | YFP-HEK293 quench inactive | ClC-1 rat inh inactive
C[C@H]1CN([C@@H](C)CO)C(=O)CCCn2nncc2CO[C@H]1CN(C)S(=O)(=O)c1cccs1	none (no result: NTR1 agonist, ANO1 activ, TMEM16A inh)
COc1cccc(S(=O)(=O)N(C)C[C@H]2OCc3cnnn3CCCC(=O)N([C@@H](C)CO)C[C@@H]2C)c1	none (no result: NTR1 agonist, ANO1 activ, TMEM16A inh)
CN(C)S(=O)(=O)c1ccc2oc(SCC(N)=O)nc2c1	none
Cc1ccc(Sc2ncccc2COC(=O)Nc2c(C)cccc2C)cc1	TMEM16A inh 100 | TMEM16A reconf inactive | TMEM16A Ca cntr inactive | YFP-HEK293 quench inactive | ClC-1 rat inh inactive
COC(=O)c1c(NS(=O)(=O)c2ccc(C)cc2)sc2c1CCC(C)C2 (stereo not given)	TMEM16A inh 100 | TMEM16A reconf 30% | TMEM16A Ca cntr inactive | YFP-HEK293 quench inactive | ClC-1 rat inh inactive
O=C(Nc1ccc(S(=O)(=O)Nc2ncccn2)cc1)c1ccco1	none
O=C(CSc1nc2ccccc2o1)Nc1cc(C(F)(F)F)ccc1N1CCOCC1	none
O=C(Nc1ccc(OC(F)(F)F)cc1)c1cc(S(=O)(=O)N2CCCCC2)ccc1N1CCOCC1	none (no result: NTR1 agonist, ANO1 activ, TMEM16A inh)
O=C(OCC(=O)c1c[nH]c2ccccc12)c1ccc(F)c(S(=O)(=O)N2CCOCC2)c1	none (no result: NTR1 agonist, ANO1 activ, TMEM16A inh)
O=C(CCN1C(=O)/C(=C/c2ccco2)SC1=S)Nc1ccc(O)cc1C(=O)O	none | TMEM16A reconf inactive | TMEM16A Ca cntr inactive | YFP-HEK293 quench inactive | ClC-1 rat inh inactive
CC1=CC(C)(C)N(S(=O)(=O)c2ccc(C)cc2)c2ccc(C)cc21	TMEM16A inh 25 | TMEM16A reconf inactive | TMEM16A Ca cntr inactive | YFP-HEK293 quench inactive | ClC-1 rat inh inactive
O=C(Nc1cc(S(=O)(=O)N2CCCCC2)ccc1O)c1ccccc1NS(=O)(=O)c1ccc(F)cc1	TMEM16A inh 100 | TMEM16A reconf 67.5% | TMEM16A Ca cntr inactive | YFP-HEK293 quench inactive | ClC-1 rat inh inactive
C#CCN(C(=O)c1cc(COc2cccc(C(F)(F)F)c2)on1)C1CCCCC1	TMEM16A inh 100 | TMEM16A reconf 54% | TMEM16A Ca cntr inactive | YFP-HEK293 quench inactive | ClC-1 rat inh inactive
